This note sets out measurements from PubChem BioAssay.

A word on the remaining activity: it is the signal under treatment as a percentage of the control signal.

A number with no mark means an inactive call. How the calls were made is not given here.

The test system of this test is Aerobactin synthetase IucA (Klebsiella pneumoniae, hypervirulent). The test can be described thus: biochemical IucA inhibition screen of LOPAC library by absorbance (AID 1346212).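 Further: 100% = no compound wells and 0% = no enzyme wells.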 To be noted: IucA enzyme assay, absorbance (OD) readout; stronger effect = lower value;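 tested at 8 µM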.
As for `OC[C@H]1NC[C@H](O)[C@@H](O)[C@@H]1O`, the remaining activity was 100%. On to `COc1ccccc1N1CCN(CCCNc2c(C)c(=O)n(C)c(=O)n2C)CC1`, for which the remaining activity is 96.4%. Regarding `COC(=O)[C@@H]1[C@H]2C[C@H]3c4[nH]c5ccccc5c4CCN3C[C@@H]2CC[C@@H]1O`, the remaining activity is 124%. `Cn1c(=O)c2[nH]c(-c3ccccc3)nc2n(C)c1=O`: the remaining activity is 124%. For `COCc1nc2c([nH]1)c(=O)n(C)c(=O)n2CC(C)C` the value was 112%; for `CC[C@H](NC(=O)c1c(C)c(-c2ccccc2)nc2ccccc12)c1ccccc1`, 114%; for `Cc1cccc(C)c1NC(=O)C[N+](C)(C)C`, 116%. As for `Nc1nc2[nH]c(=O)cnc2c(=O)[nH]1`, the remaining activity was 89%. Consider `N#C/C(=C\c1ccc(O)c(O)c1)C(=O)Nc1ccccc1`, for which the remaining activity was 103%. In the case of `OC[C@H]1O[C@@H](n2cnc3c(N[C@H]4CC5CCC4C5)ncnc32)[C@H](O)[C@@H]1O` (stereo not given in full), the remaining activity is 99.3%. With `Oc1ccc(Cn2cc[nH]c2=S)cc1`, the remaining activity is 102%. Turning to `N[C@H](C(=O)O)c1cc(O)cc(O)c1`, the remaining activity is 108%. Next, `C=C[C@H]1CN2CC[C@H]1C[C@H]2[C@H](O)c1ccnc2ccc(OC)cc12`: 110%. As to `N=c1c[n+](N2CCOCC2)[n-]o1`, the remaining activity is 108%.

With `C[N+](C)(CCCCCC[N+](C)(C)CCCN1C(=O)c2cccc3cccc(c23)C1=O)CCCN1C(=O)c2cccc3cccc(c23)C1=O`, the remaining activity was 100%.

Regarding `Oc1ccccc1O`, the remaining activity is 112%. Take `CCCCC/C=C\C[C@@H](O)/C=C/c1cccc(C[C@@H](O)CCCCO)n1`: the remaining activity was 92.2%.

Take `C#C[C@]1(O)CC[C@H]2[C@@H]3CCC4=Cc5oncc5C[C@]4(C)[C@H]3CC[C@@]21C`: the remaining activity is 101%. For `COc1cc(OC)c(/C=C2/C(=O)Nc3ccccc32)c(OC)c1` the value was 99.3%. As to `NC(N)=NC(=O)c1nc(Cl)c(N2CCCCCC2)nc1N`, the remaining activity is 120%. Next, `CN(CCOc1ccc(C[C@H](Nc2ccccc2C(=O)c2ccccc2)C(=O)O)cc1)c1ccccn1`: 117%; `COc1cc(C(O)CO)ccc1OS(=O)(=O)O` (stereo not given): 99.3%. Next, `CCCCS(=N)(=O)CC[C@H](N)C(=O)O` (stereo not given in full): 92.2%; `CCCCCCCCCCCCCCCCCCNC(=O)OCC(COP(=O)([O-])OCC[n+]1ccsc1)OC` (stereo not given): 126%; `NC(N)=N/N=C/c1c(Cl)cccc1Cl`: 87.5%. For `OC[C@H]1O[C@@H](n2cnc3c(NC4CCCCC4)ncnc32)[C@H](O)[C@@H]1O` the value was 93.2%; for `C=CC[C@H](N)C(=O)O`, 95.7%; for `O=c1[nH]c2cc([N+](=O)[O-])c([N+](=O)[O-])cc2[nH]c1=O`, 101%. For `C[C@H]1O[C@@H](n2cc(F)c(=O)[nH]c2=O)[C@H](O)[C@@H]1O`, the remaining activity is 98.9%. As to `S=C(S)N1CCCC1`, the remaining activity was 83.6%. `CN[C@H](CC(C)C)C(=O)N[C@H]1C(=O)N[C@@H](CC(N)=O)C(=O)N[C@H]2C(=O)N[C@H]3C(=O)N[C@H](C(=O)N[C@H](C(=O)O)c4cc(O)cc(O)c4-c4cc3ccc4O)[C@H](O)c3ccc(c(Cl)c3)Oc3cc2cc(c3O[C@@H]2O[C@H](CO)[C@@H](O)[C@H](O)[C@H]2O[C@H]2C[C@](C)(N)[C@H](O)[C@H](C)O2)Oc2ccc(cc2Cl)[C@H]1O`: the remaining activity was 98.6%. As to `O=C(O)[C@@H]1C[C@@H](C(=O)O)N1`, the remaining activity was 115%.

On to `NCCCC(N)(C(=O)O)C(F)F` (stereo not given), for which the remaining activity was 121%. Next, `COc1cc([C@@H]2c3cc4c(cc3[C@@H](O[C@@H]3O[C@@H]5CO[C@@H](C)O[C@H]5[C@H](O)[C@H]3O)[C@H]3COC(=O)[C@H]23)OCO4)cc(OC)c1O`: 127%. Take `CCNC(=O)N1CCN(CCCC(c2ccc(F)cc2)c2ccc(F)cc2)CC1`: the remaining activity is 112%.

For `CC(C)(C)NCC(O)COc1nsnc1N1CCOCC1` (stereo not given), the remaining activity was 109%.

In the case of `COc1cc(CNC(=O)CCCCCCC(C)C)ccc1O`, the remaining activity is 96.1%. For `CN(C)c1cc2c(Nc3ccc4c(cnn4Cc4ccccc4)c3)ncnc2cn1` the value was 115%; for `CN(C)CC[C@@H](c1ccc(Cl)cc1)c1ccccn1`, 117%; for `N=C(N)c1ccc(N)cc1`, 112%.
